IMPase cell inh – membrane-permeable compound that blocks inositol monophosphatase; CHO-M1 cells, IP1 accumulation, HTRF TR-FRET ratio; inhibition (IP1 accumulation), % at 46.1 µM; 120,000 tested, under 10 active; active = well fitted curve in the direction sought with a large enough effect in the signal ratio, not every such curve was filed as active; inconclusive = small, poorly fitted or top-dose-only effect, or a change in a side signal; inactive = no such curve, though single readings can be large or run the other way; the % refers to the signal ratio;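 also: cells stimulated with carbachol in lithium chloride buffer; plate controls were DMSO basal wells for no effect and reference inhibitor wells for full effect; higher means more IMPase inhibition seen as more IP1 and lower FRET ratio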
Target sequence (P97697 whole entry, looked up): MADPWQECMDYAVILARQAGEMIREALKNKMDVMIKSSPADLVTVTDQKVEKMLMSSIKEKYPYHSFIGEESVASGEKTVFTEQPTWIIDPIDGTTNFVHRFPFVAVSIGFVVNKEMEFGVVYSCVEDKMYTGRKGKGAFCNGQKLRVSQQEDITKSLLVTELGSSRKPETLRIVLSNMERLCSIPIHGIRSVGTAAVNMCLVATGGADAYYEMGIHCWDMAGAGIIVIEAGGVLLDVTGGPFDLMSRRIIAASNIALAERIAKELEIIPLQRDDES
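CHO-M1 cells (CHO stably expressing M1 receptor), compound up to 46 uM final, stimulated with carbachol (50 uM as added) in buffer with 50mM LiCl, pH 7.4, 30 min at 37C. Cytosolic IP1 read by TR-FRET; AC50 from Hill fits.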
HPGD inh – HPGD (human) dehydrogenase inhibition | 150,000 tested, 4.3% active | Potency, µM, for the others: at the top dose activity change, negative = inhibition, hits mostly inhibitors | purified HPGD, NADH fluorescence kinetic, PGE2 substrate; active = well fitted inhibition curve with a large enough effect, not every such curve was filed as active; inconclusive = small, poorly fitted or top-dose-only effect, or another doubt; inactive = no such curve, though single readings can be large or run the other way; also: potency is read from the fitted curve at half-maximal effect
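20 nM HPGD preincubated 15 min at room temperature with compound in 50 mM Tris-HCl pH 8, 0.01% Tween 20. Started with 1 mM NAD+ and 30 uM prostaglandin E2; NADH fluorescence (360/450 nm) read 5 times over 30-s intervals, last minus first.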
ALDH1A1 block – ALDH1A1 (human) enzyme inhibition; 220,000 tested, 7.3% active; AID 1030; Purified ALDH1A1, NADH fluorescence, propionaldehyde substrate; P00352; Potency, µM (top dose mostly 75.3 µM), inactives show at the highest dose activity, negative = inhibition, actives largely listed as inhibitors; active = well fitted inhibition curve with a large enough effect, not every such curve was filed as active; inconclusive = small, poorly fitted or top-dose-only effect, or another doubt; inactive = no such curve, though single readings can be large or run the other way;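 also: potency is read from the fitted curve at half-maximal effect; plate controls were no enzyme wells and a reference inhibitor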
NPSR antagonist – blocks cAMP signaling of the human neuropeptide S receptor | Q6W5P4 | CHO-NPSR cells, cAMP TR-FRET, antagonist mode | Potency, µM (series often up to 38.3 µM), without a hit: top-dose activity change, negative = inhibition, most hits filed as inhibitors | 220,000 tested, 1% active | AID 1461; also: potency is read from the fitted curve at half-maximal effect; nearly all actives have a fitted effect of over 50% in size
Target sequence (Q6W5P4 whole entry, looked up): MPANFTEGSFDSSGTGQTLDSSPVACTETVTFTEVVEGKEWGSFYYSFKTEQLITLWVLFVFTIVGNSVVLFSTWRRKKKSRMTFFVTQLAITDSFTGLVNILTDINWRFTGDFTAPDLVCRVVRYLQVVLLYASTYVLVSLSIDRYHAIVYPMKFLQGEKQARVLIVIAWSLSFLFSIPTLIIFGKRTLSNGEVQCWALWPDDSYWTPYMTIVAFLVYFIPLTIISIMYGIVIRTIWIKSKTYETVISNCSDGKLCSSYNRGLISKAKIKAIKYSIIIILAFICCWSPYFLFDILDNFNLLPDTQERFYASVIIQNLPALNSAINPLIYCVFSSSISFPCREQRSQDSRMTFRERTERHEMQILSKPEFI
ALOX12 inhib – inhibitors of human 12-lipoxygenase (ALOX12) | P18054 | purified 12-hLO, xylenol orange hydroperoxide absorbance | Potency, µM (titrated, usually from 57.1 µM), without a hit: top-dose activity change, negative = inhibition, most hits filed as inhibitors | 150,000 tested, 0.12% active | AID 1452; also: potency is read from the fitted curve at half-maximal effect; nearly all actives have a fitted effect of over 55% in size
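Purified human 12hLO (150 nM), preincubated 15 min with compound, then 40 uM arachidonic acid for 30 min, room temperature, Hepes pH 7.0 with 0.01% Triton X-100. Hydroperoxide detected by ferrous iron/xylenol orange; 573/405 nm absorbance ratio gives reaction progress.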
IMPase Li cell – cell-permeable IMPase inhibitors with lithium potentiation | CHO-M1 cells, IP1 TR-FRET (IP-One), carbachol + lithium | Potency, µM (doses to about 59.4 µM), without a hit: top-dose activity, negative = IMPase inhibition, hits mostly inhibitors | 210,000 tested, 0.35% active | AID 1457;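 also: IP1 builds up when IMPase is blocked and the TR-FRET signal falls; potency is read from the fitted curve at half-maximal effect; plate controls were basal vehicle for no effect and high inhibitor control for full effect; nearly all actives have a fitted effect of over 50% in size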
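CHO-M1, 2000 cells/well, 16–30 h culture; cpd + low Li+, 30 min 37C; lysis with d2-IP1/Eu-anti-IP1 Ab, 10 min RT; TR-FRET 665/620 ratio and 620 channel; AC50 via Hill.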
The depositor's hits bear a star; ? = inconclusive; · = no result shown; [ ] = remark or other dose. Only some compounds are listed: those with a hit (about 8.9% of all), similar ones and a draw of the others. Unless noted, calls follow the shape of the dose curve; as a rule, active = well fitted curve in the direction sought with a large enough effect; inconclusive = small, poorly fitted or top-dose-only effect, or another doubt; inactive = no such curve, though single readings can be large; an effect the other way counts as inactive or inconclusive. Unless noted, % is scaled to controls: 0 for no effect and ±100 for the full control effect.

SMILES	IMPase cell inh	HPGD inh	ALDH1A1 block	NPSR antagonist	ALOX12 inhib	IMPase Li cell
CC1CCCCC1NC(=O)CN1C(=O)c2cccc(N)c2C1=O (stereo not drawn)	·	·	-6%	5%	·	-9%
CSc1ccc(C(=S)N2CCN(C(c3ccccc3)c3ccccc3)CC2)cc1	5	14µM*	2.4µM*	-9%[46.1 µM]	-3%	9%[38.3 µM]
COc1ccc(/C=N/n2c(-c3cc(C)[nH]n3)n[nH]c2=S)cc1	·	·	·	-25%	·	·
Cc1[nH]c2ccccc2c1C(=O)CCl	·	·	0.25µM*	?	·	3%
CCn1cc(C(=O)NCc2ccccn2)c(=O)c2cc(S(=O)(=O)N3CCCCC3)ccc21	12	?	11µM*	-9%[46.1 µM]	-1%	6%[38.3 µM]
CC(=O)OCC(=O)Nc1ccc(Cl)cc1Cl	6	20µM*	1%	-1%[46.1 µM]	-2%	-8%[38.3 µM]
O=C(CCCCl)NC1=NN(c2ccccc2)C(=O)C1	2	-5%	8.9µM*	11%	-10%	1%
Cc1cc[n+](-c2[nH]c(=O)sc2/C=N/NC([S-])=Nc2ccccc2)cc1	6	-29%	25µM*	-7%	-1%	7%
N#Cc1cc2ccccc2nc1SCC(=O)Nc1ccc(S(=O)(=O)N2CCCC2)cc1	5	-13%	10µM*	-20%[46.1 µM]	-8%	7%[38.3 µM]
CCCCOc1ccccc1C(=O)NCCCC(=O)O	-4	-3%	6%	-10%[46.1 µM]	8%	4%[38.3 µM]
Cc1ccc(N2CCN(C(=S)c3ccc(-c4ccccc4[N+](=O)[O-])o3)CC2)cc1	·	·	·	-18%	·	·
O=C1C=CC2=C3c4cc(O)c(O)cc4C[C@]3(O)COC2=C1	·	16µM*	5%	·	-20%	50%
O=C(O)CSc1nnc(CNc2cccc(C(F)(F)F)c2)n1Cc1ccco1	-1	-9%	?	-7%[46.1 µM]	-8%	-4%[38.3 µM]
O=C(CNC(=O)c1ccc(Oc2ccccc2)cc1)OC1CCCCC1=O (stereo not drawn)	-2	-16%	22µM*	-12%[46.1 µM]	0%	33%[38.3 µM]
Nc1ccc2c(c1)C(=O)c1ccccc1C2=O	·	-8%	?	·	-2%	11%
O=C(Nc1ccc2c(c1)nc1n2CCSC1)c1ccccc1	-10	-7%	22µM*	10%[46.1 µM]	7%	12%[38.3 µM]
O=C(O)c1cc(-n2nnnc2SCc2ccccc2F)ccc1Cl	·	·	10µM*	-5%	·	15%
Cn1c(=O)c2c(nc(Br)n2CC(=O)C23CC4CC(CC(C4)C2)C3)n(C)c1=O	2	-16%	11µM*	-26%[46.1 µM]	2%	13%[38.3 µM]
Cc1ccc2[nH]c3c(c2c1)CN(C(=O)CN1c2ccc(F)cc2CCC1C)CC3 (stereo not drawn)	12	?	?	?	-11%	-6%[38.3 µM]
CCOC(=O)c1c(/N=C/C2C(=O)CC(C)(C)CC2=O)sc2c1CCCC2	·	·	8.9µM*	-19%	·	23%
Cn1c(SCC(=O)Nc2ccccc2)nnc1-c1ccc(NC(=O)CCc2ccccc2)cc1	13	-3%	4%	-4%[46.1 µM]	0%	4%
CN(Cc1c(C(=O)N(C)Cc2ccccc2)nc2ccccn12)CC1Cc2ccccc2O1 (stereo not drawn)	·	·	14µM*	-13%	·	34%
CCN(CC)S(=O)(=O)c1ccc(N2CCCC2)c(NC(=O)Cc2ccccc2)c1	·	·	·	-10%	·	·
CCOC(=O)Cn1nnnc1CN(Cc1cccs1)Cc1cc2cc(C)ccc2[nH]c1=O	11	-3%	16µM*	-30%[46.1 µM]	-9%	8%[38.3 µM]
COc1ccc(NC(=O)c2ccc(-c3ccccc3C(F)(F)F)o2)cc1	·	-9%	-11%	-1%	-6%	-9%
SMILES	IMPase cell inh	HPGD inh	ALDH1A1 block	NPSR antagonist	ALOX12 inhib	IMPase Li cell
CCn1cnc2c1c(=O)n(CC(=O)N1CCc3ccccc31)c(=O)n2Cc1ccccc1	5	-13%	-2%	-9%[46.1 µM]	3%	-10%[38.3 µM]
CC(=O)c1sc(N/N=C\c2cccc(Br)c2)nc1C	·	28µM*	25µM*	-1%	-17%	6%
CN(C)CCNC(=O)c1cc2c(s1)-c1ccccc1OC2	-19	?	?	16%[46.1 µM]	3%	8.9µM*
CN(C(=O)c1cccc(N2C(=O)C3CC=CCC3C2=O)c1)C1CCCCC1 (stereo not drawn)	0	?	?	-14%[46.1 µM]	2%	20%[38.3 µM]
Nc1nnc(N2CCCCCC2)s1	4	-12%	4%	-3%[46.1 µM]	-7%	3%[38.3 µM]
NC(=O)c1cccc2ccccc12	·	·	·	8%	·	·
CC(C)NC(=O)/C(=C/c1ccco1)c1ccccc1	2	-9%	-6%	-9%[46.1 µM]	-3%	-4%[38.3 µM]
CCOC(=O)c1ccc(N=Cc2nc(-c3ccccc3)oc2OC(C)=O)cc1	-1	16µM*	22µM*	-17%[46.1 µM]	-1%	17%[38.3 µM]
Cc1ccc(C(=O)NC(=S)Nc2ccccc2C(F)(F)F)c(C)c1	3	-15%	13µM*	-9%	?	19%
O=C(NCC(c1ccco1)N1CCN(c2ccc(F)cc2)CC1)OCc1ccccc1 (stereo not drawn)	12	-2%	5%	-23%	0%	8%
O=C(CSc1n[nH]c(-c2cccnc2)n1)Nc1ccccc1	5[0.0738 µM]	10µM*	1%	3%[46.1 µM]	2%	-5%
COc1ccc(N2CCN(C(=S)Nc3ccc(C)cc3C)CC2)cc1	·	·	8%	27%	·	-8%
COCCOC(=O)/C(C#N)=C/c1cn(Cc2ccccc2)nc1-c1cccnc1	·	·	20µM*	-20%	·	1%
Cc1ccc(CSc2nnc(C)c(=O)[nH]2)cc1	·	·	11%	6%	·	-1%
COC(=O)CCC(=O)Nc1sc(C)c(C)c1C(N)=O	-4	14µM*	13µM*	1%[46.1 µM]	-8%	-7%[38.3 µM]
O=C(Oc1ccc2c(c1)OCO2)c1cc2c(s1)CCC2	7	22µM*	-14%	-26%[46.1 µM]	-10%	7%[38.3 µM]
COc1ccc(OC(C)C(=O)N2CCc3ccccc3C2)cc1 (stereo not drawn)	1	25µM*	-7%	-10%[46.1 µM]	2%	8%[38.3 µM]
CCN(CC)CC(C)OC(=O)c1cc(OC)c(OC)c(OC)c1 (stereo not drawn)	7	-12%	3%	-3%[46.1 µM]	6%	1%[38.3 µM]
CC(C)C(OC(=O)c1ccco1)C(=O)NCc1ccccc1 (stereo not drawn)	6	13µM*	0%	-6%[46.1 µM]	-6%	23%[38.3 µM]

Assay outcomes as filed in PubChem BioAssay.
